Experimental data taken from the supplement of paper PMC6555819.

What follows are sequences tested on VDR:RXRa (NR concentration 270 nM, RXRa partner concentration 90 nM) (assay: PBM binding z-score (relative to random genomic background probes); higher = stronger binding; sequences stand for … in GC…GCGATTGACAGCGTAGAATGAAGG).
Experimental: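 Protein-binding microarray (Agilent 4x180K custom design, double-stranded 60-nt probes: 5' GC cap, 34-nt variable region, 24-nt constant primer region; full probe sequence given). Purified or IVT nuclear receptor:RXRα heterodimers (3:1 NR:RXRα, mostly 270:90 nM) or homodimers were incubated for 1 h in PBS with 2% milk and no ligand, then detected with Alexa488 antibodies. Fluorescence from o1-orientation probes (~5 replicates averaged) was converted to z-scores against 500 random hg19 background probes. Variable regions are seed direct-repeat (DR0–DR5) sites, all their single-nucleotide variants and half-site ablations.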

Sequence | PBM binding z-score
TAGCCTAGGTCATGGGCCAGGATACCACGCGAAC | 1.97
TATCCTAGGTCATGCGGGCCAGTATAGTGTCGGC | 3.5
AATACAGGCTCATCGTAGGCCAGAGTACGCACAG | -0.438
ATATGTAGGTTACATCCGGGTCATTCAAGCTATG | 4.17
TCATATAGGTAAAGGTGCAAGTCGAACGATATGA | 0.567
TCTAGTAGGCCAGAGGGTCACTCAAGAGGTACGG | 1.91
CCGACTAGGGCAAAGGTTACCATACTCAGTACGA | 1.61
TTACCAAGGTGAAAGGTCGTTTATGCACGCCTTG | 3.32
CAGCCTAGGTCCGGGCCAGTATAGGAGGAACGTT | -0.982
CGTCAAAGTTCAACTACGGTAACGTAAAGCACGC | 4.19
CCTACTGGGCCATTCACAGGTCATTGATCATATG | 1.72
ACTATTAGTTTAGACGAGGGCAACCGATAGGTTG | 0.8
TAGCCTAGGTCCTTGGGCCAGTATAGTACGCATC | -0.897
CAAACTAGGTCACAGAGGTCAGAGTCCGTGCGTA | 7.34
TTACCCAGGTGAAGGTCGTTGATCCCTCTGTAGA | 1.05
TCAGACAGGTAAAGGTAACTCAGGTACGCAGTCG | 1.44
ATATCTAGGTAAAGTTCAGTGAAAGATCGATAGA | 1.53
TCTCGGAGGACACGAAGGTGAGAGCTTTCCAGAG | -0.377
CCTGCTAGGTCAATTGTCAGCTAAAGCAGCTCGC | 0.479
ACTATTAGTTGAGACGAGGGCCACCGATAGGTTG | -0.293

Sequence | PBM binding z-score
TCATATAGGTAAACAGGTGAAATTCCGTAAGTTA | 1.35
ACTAGCAGGCCAAGTTTGGGTCACTCGAACAAAG | 0.392
TAGCCTAGGTCATGGGCAAGTATACCACGCGAAC | 2.13
GATACAGGGTCAAGCCCAGAGTACGCGTATTGAT | 4.5
CTGGAAAGGTCGGTTGAGGTGAGTATACGGATAA | 2.15
AATACAGGGTCATCGTAGGCCTGAGTACGCACAG | 4.97
TCTGCTAGGTCAGTTGGTCAGCTAACGAGCTGCC | 0.166
GCATGTAGATCAAGGTTAAGAAAGACTAAGCTAA | 0.22
AGTCAAAGTTCAGGACGAGGAAACGTAAAGCACG | 2.2
ATCGAACGGTCGTGAGGTGAGTATACAGAAAGGC | -0.0539
AGAACGAGGTTATTAAGATCAGGGAATTGCGGTC | 2.38
CCTATTAGTTGACCATAAGAGCAACCGAAGCTCG | 1.06
AGTCAAAGTACACTAGGTAACGTAAGATTCAGCT | -0.00797
CGAACTAGGTCTAGGACAGTGAATCTCCGCACGC | -0.692
CCTTACGGGTCACGAGGTGATAGCACGACGAGCG | 4.18
GTACCAAGGTGAATAGGTCGTTGTTGAGTAGGCG | 0.825
CATACAGGGTCAGCTAGGTCAGAGTAGGGACGGC | 5.76
CGAACTAGGTCATCCAGGCCAGTGAATACATTGA | 3.97
CAAACTGGGTCAAAGGTCAAAGTCGAGCCAACCA | 6.65
GCATATAGGTAATACAAGGCGAAAGTCCGATTGT | -0.126
